From PubChem BioAssay (NCI)
This is part of a sample that, as a whole, favours compounds with a hit. Of some 79,000 tested, about 15% had one in any assay. Cut-off read from the data, not from the text of the source: active = growth inhibition above about 70%; inactive = the rest.

What was measured:
[1] = NCI Yeast Anticancer Drug Screen. Data for the rad50 strain (AID 155);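 note: 0% = growth of vehicle-only cultures of the same strain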; conditions: S. cerevisiae rad50 strain growth inhibition; at 50.0 µM; active compounds read high
Method in brief: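 DNA repair mutant yeast, compound exposure, growth read-out; inhibition is taken relative to vehicle.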

[2] = NCI Yeast Anticancer Drug Screen. Data for the mec2-1 strain (AID 157); conditions: S. cerevisiae mec2-1 strain, at 50.0 µM, active compounds read high
Method in brief: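 Compounds were applied to mec2-1 yeast cells. Their growth was then compared with that of vehicle-treated cultures to give growth inhibition.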

[3] = NCI Yeast Anticancer Drug Screen. Data for the sgs1 mgt1 strain (AID 161);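 note: 0% = growth of cultures given vehicle only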; conditions: S. cerevisiae sgs1 mgt1 strain, at 50.0 µM, active compounds read high
Method in brief: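 Percent growth inhibition was derived by comparing compound-exposed mutant yeast with vehicle-exposed cultures. The strain carries alterations in DNA damage repair.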

[4] = NCI Yeast Anticancer Drug Screen. Data for the cln2 rad14 strain (AID 165);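 note: 0% = growth equal to vehicle treated cultures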; conditions: S. cerevisiae cln2 rad14 strain, at 50.0 µM, active compounds read high
Method in brief: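 Strain: cln2 rad14 yeast, altered in cell cycle control and DNA damage repair. Read-out: growth inhibition vs vehicle.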

[5] = NCI Yeast Anticancer Drug Screen. Data for the bub3 strain (AID 167); conditions: S. cerevisiae bub3 mutant strain, at 50.0 µM, active compounds read high
Method in brief: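 In this screen, a yeast mutant lacking normal mitotic checkpoint function is challenged with compound. Relative growth versus vehicle gives the inhibition value.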

[6] = NCI Yeast Anticancer Drug Screen. Data for the mlh1 rad18 strain (AID 175); conditions: S. cerevisiae mlh1 rad18 strain growth inhibition; at 50.0 µM; active compounds read high
Method in brief: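 A repair-deficient yeast strain is exposed to test compound, and growth is scored relative to vehicle-treated controls.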

Measured: growth inhibition

CC1CCP(=O)(c2ccccc2)CC1 (stereo not given)
inactive: [1] 8.5% | [2] -10.8% | [3] -7.15% | [4] 6.9% | [5] -7.3% | [6] -35.2%

C=C1C(=O)O[C@@H]2C3=C(C)C(=O)C=C[C@]3(C)CC[C@@H]12
inactive: [1] 5.3% | [2] 9.05% | [3] 8.55% | [4] 0.8% | [5] 6.6% | [6] -14.3%

COC(=O)CSc1n[nH]c(-c2ccccc2)n1
inactive: [1] 1.05% | [2] -7.25% | [3] 7.2% | [4] -1% | [5] 3.4% | [6] -4.3%

Cc1noc2cccc(OCc3ccccc3)c12
inactive: [1] -32.2% | [2] -40.5% | [3] 5.4% | [4] -0.6% | [5] 17.4% | [6] -9.2%

O=C(OC1COC(n2c(=O)oc3cc([N+](=O)[O-])c([N+](=O)[O-])cc32)C(OC(=O)c2ccccc2)C1OC(=O)c1ccccc1)c1ccccc1 (stereo not given)
inactive: [1] -5.15% | [2] 8.6% | [3] 14.4% | [4] -9.15% | [5] -8.55% | [6] 3.35%

COC(=O)CCCCCCC/C=N/Nc1ccc([N+](=O)[O-])cc1[N+](=O)[O-]
inactive: [1] 6.9% | [2] 22% | [3] 4.7% | [4] 8.85% | [5] 7.3% | [6] 17.4%

COC(=O)c1c(C)oc(C)c1-c1ccc(OCc2ccccc2)c(OC)c1
inactive: [1] 8.7% | [2] -12.8% | [3] -35.8% | [4] 7.6% | [5] 1.25% | [6] 2.7%

CCc1ccc(/C(C#N)=C/c2cccc3ccccc23)cc1
inactive: [1] 2.45% | [2] -11.1% | [3] -0.6% | [4] -1.9% | [5] 4.05% | [6] -5.25%

CCN(CC)C(=O)c1ccncc1C(=O)c1ccncc1
inactive: [1] -1.2% | [2] -3.55% | [3] -8.4% | [4] -14.3% | [5] -1.95% | [6] -10.1%

Cc1cc(=O)c2c(Br)ccc(Br)c2[nH]1
inactive: [1] 3.5% | [2] -16.1% | [3] -1.1% | [4] 3.4% | [5] 7.3% | [6] -13.8%

CC(=O)c1ccc(N2C(=O)C3c4[nH]c5ccccc5c4C4CCC(C(C)(C)C)CC4C3C2=O)cc1 (stereo not given)
inactive: [1] 42.8% | [2] -2.7% | [3] 0.5% | [4] 63% | [5] 16% | [6] 18.4%

Cc1ccc(NC(=S)Nc2ccccc2F)cc1
inactive: [1] -8% | [2] -13.2% | [3] -2.2% | [4] -28.8% | [5] 43.5% | [6] 10%

Cc1ccc(Cc2nn(C)c(=O)n2N)cc1
inactive: [1] -7.1% | [2] -2.5% | [3] 18.6% | [4] -3% | [5] -13.1% | [6] -18.9%

CSc1[nH]c2ncnc(Cl)c2c1C#N
inactive: [1] 23.6% | [2] 10.3% | [3] 15.9% | [4] -21.8% | [5] -27.3% | [6] 21.7%

Cc1cccc(-c2cc(=O)c3c(C)cc(C)nc3[nH]2)c1
inactive: [1] -2.1% | [2] 2.7% | [3] 21.9% | [4] 24.8% | [5] 24.1% | [6] -39.4%

COC(=O)C=Cc1ccc2nncnc2c1 (mixture of isomers)
inactive: [1] 24.1% | [2] 21.7% | [3] 8.15% | [4] 17.1% | [5] 36.4% | [6] -7.7%

CN(C)CC1CCC/C(=C\c2ccc(N(C)C)cc2)C1=O (stereo not given)
inactive: [1] -18.6% | [2] -44.9% | [3] -9.85% | [4] 12.2% | [5] 6.2% | [6] -34.3%

CC1=C[C@@H]2[C@@H](CC(CO)=C[C@H]3[C@@H]4C(C)(C)[C@]4(OCC(C)C)[C@H](OCC(C)C)[C@@H](C)[C@]23O)C1=O
inactive: [1] -13.7% | [2] -14.2% | [3] -55.5% | [4] -0.1% | [5] -69.2% | [6] -13.9%

c1ccc(P(CCNCCP(c2ccccc2)c2ccccc2)c2ccccc2)cc1
inactive: [1] -16% | [2] 11.8% | [3] 8.6% | [4] 10.3% | [5] 2.25% | [6] 6.75%

CC(=O)Nc1nc(NC(C)=O)c2nc(CCN(C)c3ccc(C(=O)O)cc3)cnc2n1
inactive: [1] -9.05% | [2] -18.4% | [3] -5.6% | [4] -5.25% | [5] -40.5% | [6] 2.15%
